From PubChem BioAssay
Abeta rescue – compounds reversing amyloid beta toxicity in yeast; AID 1347071; yeast expressing A-beta42, growth rescue, OD600, 48 h; response scale: 0% DMSO, 100% iron-clioquinol control; 410,000 compounds, 0.063% hits; Potency, µM (highest dose often 46.1 µM), most hits filed as activators; note: potency is the fitted concentration of half-maximal effect; nearly all actives have a fitted effect of over 55% in size
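Yeast A-beta toxicity model in growth medium with pinned compounds, 48 h at 30 C; growth read as absorbance at 600 nm. Normalized to FeCl3/clioquinol equimolar mix (positive) and DMSO (negative).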
FUS yeast rescue – rescues growth of FUS-expressing yeast; AID 1347120; 390,000 compounds, 0.24% hits; S. cerevisiae FUS-expressing, growth rescue, OD600, 24 h; Potency, µM (series often up to 76.6 µM), usual class: activators;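 note: potency is the fitted concentration of half-maximal effect; plate controls were DMSO vehicle for no effect and reference control for full effect; nearly all actives have a fitted effect of over 55% in size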
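Toxicity suppression screen in FUS-yeast. Cells induced with 2% galactose, starting OD 0.005, treated 24hr at 30C with compounds at multiple final concentrations; growth by OD600.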
aSyn yeast inh – inhibitors of alpha-synuclein toxicity in yeast; Yeast expressing alpha-synuclein, growth rescue, BacTiter-Glo, 24 h; 370,000 compounds, 0.14% hits; Potency, µM (titrated, usually from 46.1 µM), for inactives: top-dose growth rescue (activation), most hits filed as activators; note: potency is the fitted concentration of half-maximal effect; % of control where 0% means no effect; nearly all actives have a fitted effect of over 65% in size
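Rescue of yeast growth: cells expressing toxic alpha-synuclein, induced in galactose at OD600 0.02, incubated with compound 24 h at 30 C. ATP luminescence quantified growth; inhibitors of toxicity appear as activators.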
Mm-Cpn inhibitor – M. maripaludis TRiC chaperonin inhibition; Potency, µM (series often up to 76.9 µM), without a hit: at the highest dose activity, negative = inhibition, usual class: inhibitors; 330,000 compounds, 0.031% hits; purified Mm-Cpn ATPase, ADP Transcreener TR-FRET; note: potency is the fitted concentration of half-maximal effect; % is set by controls: 0 for no effect and ±100 for the full control effect; nearly all actives have a fitted effect of over 80% in size
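Compound-treated chaperonin, 25 nM final, turns over 10 uM ATP at 37°C for 30 min following a 10 min preincubation; ADP generated competes with ADP-d2 for Eu-cryptate antibody, lowering FRET.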
TDP43 rescue – rescues yeast growth from TDP-43 toxicity; Potency, µM (top dose mostly 46.1 µM), for the others: at the highest dose growth rescue (activation), usual class: activators; TDP-43 expressing yeast growth rescue, BacTiter-Glo, 24 h; 410,000 compounds, 1.8% hits; note: potency is the fitted concentration of half-maximal effect; % of control where 0% means no effect; nearly all actives have a fitted effect of over 50% in size
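Cell-based yeast growth screen: TDP-43 expression induced in galactose, inoculum OD600=0.02 after raffinose pregrowth to mid-log. Read-out BacTiter-Glo luminescence at 24 hr, 30 deg C; inhibition of toxicity seen as signal increase.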
CCT modulator – modulators of cytosolic chaperonin (CCT/TRiC) activity. purified chaperonin ATPase assay, HTRF ADP detection, 30 min. activity change, % (no concentration beside the values), hits read low. 360,000 compounds, 0.3% hits. AID 651819; in the data active = activity change below about -30%; note: % is set by controls: 0 for no effect and ±100 for the full control effect
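TRiC at 40 or 20 nM final (batch-dependent) in 30 mM Tris pH 7.4, 100 mM KCl, 5 mM MgCl2, 1 mM DTT, with compound at single 76 uM and 10 uM ATP, 30 min at 37 deg C. ADP detected by HTRF Transcreener, 665/615 ratio.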
* hit, by the source's call; i = inactive; ? = inconclusive; · = no result given; ! = not active in a repeat. Hits are enriched below; roughly 2.3% of the tested compounds scored in any of these assays. Unless noted, calls come from the whole dose curve; as a rule, active = well fitted curve in the direction sought with a large enough effect; inconclusive = small, poorly fitted or top-dose-only effect, or another doubt; inactive = no such curve, though single readings can be large; an effect the other way counts as inactive or inconclusive.

SMILES	Abeta rescue	FUS yeast rescue	aSyn yeast inh	Mm-Cpn inhibitor	TDP43 rescue	CCT modulator
CCN(C(=O)[C@@H](C1CC1)[C@@H](O)c1ccc(Cl)cc1)c1ccccc1	·	i	·	·	·	·
COc1ccccc1-c1cc2c(c3c1ccn3C)C1CCC2O1 (configuration not stated)	i	i	2.0%	·	?	0.8
CCN(CC)C(=O)Cn1ncc2c1-c1ccccc1OC2	i	i	-0.6%	-0.1%	4.2%	-0.2
C=CCNC(=O)Nc1ccc2c(c1)[C@@]1(CC(=O)N(CC(C)C)C1c1ccccc1)C(=O)N2C (some centres not stated)	·	i	·	·	·	·
COc1ccc(/C=C/c2c(-c3ccc(OC)cc3)sc3ccc(N4CCOCC4)cc23)cc1	i	i	1.2%	-4.2%	4.6%	-1.4
CCc1ccc(NC(=O)c2cc(S(=O)(=O)NC3CCCC3)ccc2F)cc1	i	i	·	·	20µM*	·
O=C(N/N=C\C=C\c1ccco1)C1COc2ccccc2O1 (configuration not stated)	i	i	13.4%	0.0%	14.1µM*	0.8
Cn1nc(C(=O)OCc2ccc(F)cc2)c2ccccc2c1=O	i	i	1.2%	0.2%	?	-37.4*
O=C(NCCc1csc(-c2ccccc2)n1)c1c(F)cccc1F	i	i	-9.5%	-0.9%	20µM*	0.8
Fc1ccccc1-c1nc(NCC2CC2)nc2ccsc12	i	i	7.9%	·	22.4µM*	-0.7
COc1ccc2c(c1)CCC1C2CC[C@@]2(C)C1CC[C@@H]2NCCCCCCN1C(=O)CCC1=O (some centres not stated)	·	·	7.4%	·	·	·
O=S1(=O)C=C(Sc2nnc(-c3ccccc3)o2)c2ccccc21	i	i	-13.4%	?	8.91µM*	1.4
Cc1ccc(-n2ncc3c(Nc4cccc(C)c4C)ncnc32)cc1	i	i	·	·	6.4%	·
COC(=O)c1cccc(NC(=O)COc2cccc([N+](=O)[O-])c2)c1	i	i	0.0%	-0.7%	11.2µM*	-1.5
COC(=O)C1=C(C)N(Cc2ccccc2)C(=O)N[C@H]1c1ccccc1	i	i	1.4%	-0.8%	29.0%	2.3
COc1cc(NC(=O)CC2C(=O)N(c3cccc(C)c3)C(=O)N2Cc2ccco2)cc(OC)c1 (configuration not stated)	i	i	·	·	-11.9%	·
O=C(Nc1ccccc1)C1COc2ccccc2O1 (configuration not stated)	i	i	-8.7%	-1.7%	8.2%	-1.6
Cc1ccc(CC(=O)Nc2nc3c(s2)CCCC3)cc1	?	i	6.3%	0.8%	15.8µM*	-0.5
CC(=O)ON(C(C)=O)c1ccc(/C=C2\C=Cc3ccccc32)cc1	·	·	-15.9%	·	·	·
COc1ccccc1NC(=O)OC1CC2CC1[C@H]1CCCCN1[C@H]2Cc1ccccc1 (some centres not stated)	·	i	·	·	·	·
CCN1CCc2nc3sc(C(=O)Nc4cccc(Cl)c4C)c(N)c3cc2C1	i	?	·	·	22.2%	·
CCC(C)c1ccc(NC(=O)c2c([N+](=O)[O-])cnn2CC)cc1 (configuration not stated)	i	i	17.3%	2.0%	20µM*	1.2
COc1ccc(OC(C)C(=O)NCc2nc(-c3ccc(Cl)cc3)no2)cc1 (configuration not stated)	i	?	·	·	15.8µM*	·
COc1ccc(Nc2ncnc3sc4c(c23)CCCC4)cc1	i	i	-6.9%	·	20µM*	·
COc1ccc(OCc2cc(-c3ccc(Cl)cc3)no2)cc1	i	i	0.4%	-4.0%	-0.1%	-0.1
SMILES	Abeta rescue	FUS yeast rescue	aSyn yeast inh	Mm-Cpn inhibitor	TDP43 rescue	CCT modulator
O=C(c1cc(-c2ccccc2)n[nH]1)N1CCc2c([nH]c3ccccc23)C1c1ccccn1 (configuration not stated)	?	?	?	0.1%	17.8µM*	-0.2
CC(=O)N1CCN(c2ccc(S(=O)(=O)N3CCOCC3)cc2[N+](=O)[O-])CC1	i	i	10.4%	-0.4%	-4.8%	-0.6
COc1ccc2cc(C(=O)N/N=C/c3sc4ccccc4c3O)ccc2c1	i	·	10µM*	-0.6%	-10.8%	-1.2
CCOc1ccccc1CNC(=O)c1cc2n(n1)CCCN(Cc1ccc(C)cc1)C2=O	?	?	·	·	35.5µM*	·
CC(C)C[C@H]1CNC(=S)N1C[C@H]1CCCN1C[C@H](Cc1ccccc1)N1C[C@H](CC(C)C)N(CCc2ccccc2)C1=S	?	25.1µM*	-46.0%	·	?	0.8
CN1/C(=C\C(=O)c2cncc(Br)c2)C(C)(C)c2ccccc21	i	i	13.5%	-0.8%	12.6µM*	3.1
Cc1cc(/C=N/NC(N)=S)c(C)n1-c1ccc(Cl)c(Cl)c1	?	i	10.7%	-0.4%	17.8µM*	-0.5
CCN(CC)c1ccc(/C=C(/C#N)c2nc3ccccc3[nH]2)c(OC(C)C)c1	i	?	-25.1%	-2.4%	12.6µM*	-0.8
COc1ccccc1C1(O)CCN(CC(=O)Nc2nc(-c3ccccc3)cs2)CC1	i	i	0.4%	-0.4%	?	-45.6*
O=C(NCC(c1cccnc1)N1CCN(Cc2ccccc2)CC1)C(=O)Nc1cccc(Cl)c1 (configuration not stated)	i	i	·	·	4.6%	·
CC1(C(=O)NS(=O)(=O)c2ccc(Br)cc2)CCN1C(=O)C1(c2ccccc2)CC1 (configuration not stated)	i	i	5.9%	·	?	1.7
COc1ccccc1C(=O)Nc1ccc(-c2cc(C(F)(F)F)nn2-c2ccccc2)cc1	i	?	·	·	3.5%	·
COC(CNC(=O)C1CCN(S(=O)(=O)c2cccc3nsnc23)CC1)OC	i	i	-22.4%	-18.1%	-5.0%	-75.3*
C=CCn1c(SCc2cc(=O)n3ccsc3n2)nc2ccccc2c1=O	i	i	-6.0%	0.2%	16.9%	-1.3
CC(Oc1cccc(Cl)c1)C(=O)Nc1ccc([N+](=O)[O-])cn1 (configuration not stated)	i	·	-3.4%	-1.4%	12.6µM*	-3.0
O=C1C=C(c2cc3ccccc3s2)C[C@@H](c2ccc(F)cc2)C1	i	i	0.5%	-2.0%	17.8µM*	1.1
CCc1ccc(C(C)NC(=S)NC2CCCCC2)cc1 (configuration not stated)	10µM*	i	-16.3%	1.2%	?	1.2
Nc1c(Cl)cc(C=O)cc1Cl	·	·	1.5%	·	·	·
